SENP7 block – SENP7 protease inhibition | recombinant SENP7, Z-RLRGG-aminoluciferin luminescence, 40 min | inhibition, % at 5 µM | actives 1.5% (n = 330,000);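 active means inhibition above about 50% at the single test dose, limit read from the data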;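 further: plate controls were DMSO with enzyme for no effect and no enzyme buffer wells for full effect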
SENP6 inh – blocks the human protease SENP6; Q9GZR1; Recombinant SENP6 catalytic domain, aminoluciferin luminescence; inhibition, % at 10 µM; actives 1.8% (n = 330,000);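 active means inhibition above about 50% at the single tested dose, limit read from the data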;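 further: plate controls were DMSO wells with enzyme for no effect and DMSO wells lacking enzyme for full effect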
Platelet DG rel – platelet dense granule release activity; human platelet-rich plasma, SFLLRN dense granule ATP release, luminescence; inhibition, %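 (compounds screened at 7.5 µM in platelet-rich plasma)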; actives 0.22% (n = 300,000); AID 1663;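 active means mean replicate score, as percent of positive control, at or above 50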
SENP8 block-1 – blocks the human protease SENP8. purified SENP8, Z-RLRGG-aminoluciferin cleavage, luminescence. actives 1.2% (n = 330,000). inhibition, % at 10 µM. Q96LD8; in the data active means inhibition above about 50%
Target sequence (Q96LD8 whole entry, looked up): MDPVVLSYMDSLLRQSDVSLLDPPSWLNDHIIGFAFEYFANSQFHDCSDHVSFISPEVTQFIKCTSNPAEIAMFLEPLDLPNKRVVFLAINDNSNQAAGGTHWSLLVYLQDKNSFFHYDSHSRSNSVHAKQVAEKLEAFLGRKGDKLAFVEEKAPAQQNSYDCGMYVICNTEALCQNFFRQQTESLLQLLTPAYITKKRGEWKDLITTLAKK
SENP8 block-2 – blocks human SENP8 cleavage of Nedd8 substrate. Q96LD8. recombinant SENP8, Nedd8 substrate fluorescence. inhibition, % at 20 µM. actives 0.64% (n = 360,000). AID 602440; in the data active means inhibition mostly above about 40%, no sharp cut-off; inactive means mostly below about 27%
SENP8 conf-1 – human SENP8 inhibition, confirmed; inhibition, % at 12.5 µM; actives 40% (n = 6,200); shares compounds with SENP7 block; Recombinant SENP8, Z-RLRGG-aminoluciferin luminescence, 60 min;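 active means mean inhibition across replicates above about 50%, limit read from the data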
SENP6 conf – confirmation of human SENP6 protease inhibitors; recombinant SENP6, Z-RLRGG-aminoluciferin luminescence; actives 58% (n = 6,200); inhibition, % at 12.5 µM; shares compounds with SENP7 block; AID 488915
SENP7 confirm – confirmation of human SENP7 protease inhibitors; shares compounds with SENP7 block; recombinant SENP7, Z-RLRGG-aminoluciferin luminescence, 40 min; inhibition, % at 12.5 µM; actives 69% (n = 6,200); AID 488917
Casp3 select – caspase-3 inhibition (SENP selectivity assay). actives 60% (n = 6,200). inhibition, % at 12.5 µM. shares compounds with SENP7 block. purified caspase-3, Z-DEVD-aminoluciferin luminescence, 60 min;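 active means mean inhibition above about 50%, limit read from the data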;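 further: plate controls were enzyme with DMSO for no effect and wells without caspase-3 for full effect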
Target sequence (P42574 28-227 limits assumed): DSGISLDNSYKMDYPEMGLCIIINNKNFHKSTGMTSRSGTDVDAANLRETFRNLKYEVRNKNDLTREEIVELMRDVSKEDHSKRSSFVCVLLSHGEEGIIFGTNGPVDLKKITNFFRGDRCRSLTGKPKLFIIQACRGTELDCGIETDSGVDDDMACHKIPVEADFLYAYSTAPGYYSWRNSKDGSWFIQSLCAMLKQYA
Luc interf – counter-screen for SENP inhibitors: luminescence interference. shares compounds with SENP7 block. Pre-incubated SENP8/Z-RLRGG-aminoluciferin, luciferase luminescence interference. inhibition, % at 12.5 µM. actives 39% (n = 6,200);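 active means mean inhibition above about 50% when retested at one dose, limit read from the data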;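 further: plate controls were DMSO wells with completed reaction for no effect and substrate without enzyme for full effect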
SENP8 conf-2 – SENP8 (human) inhibition, single concentration confirmation; inhibition, % at 25 µM; actives 15% (n = 1,400); purified SENP8, Nedd8-AMC/pro-Nedd8 cleavage fluorescence, 30 min; shares compounds with SENP8 block-2; in the data active means inhibition mostly above about 39%, no sharp cut-off; inactive means mostly below about 34%
Numbers without * were called inactive; / = no result given. This is a sample that favours compounds with a hit; in the whole collection about 2.4% have one here.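 How the source made its calls, unless noted: active means mean inhibition above about 50% in the one-dose retest (limit read from the data); inactive means the rest.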

SMILES	SENP7 block	SENP6 inh	Platelet DG rel	SENP8 block-1	SENP8 block-2	SENP8 conf-2	others
CC1Cc2ccccc2N1C(=O)COC(=O)c1ccc([N+](=O)[O-])o1 (configuration not stated)	18	26	/	4	42*	80*
O=C(CCc1ccccc1)NNc1cc(N2CCCCC2)nc(N2CCCCC2)n1	58*	35	13	4	47*	51*	SENP8 conf-1=0;SENP6 conf=16;SENP7 confirm=-2;Casp3 select=-4;Luc interf=-4
COc1ccc(/C=N/Nc2ncc(-c3ccccc3)cn2)c(OC)c1	-3	-24	6	-1	-88	/
O=C(Nc1ccncc1)c1cccc(S(=O)(=O)N2CCc3ccccc32)c1	-1	-18	-8	-4	8	/
O=[N+]([O-])c1ccc(N2CCCC2)cc1NC(c1ccccc1)c1ccccc1	2	-3	-6	-3	56*	8
O=C1C(=C(I)I)c2ccccc2-c2ccccc21	/	/	/	/	40*	-1
O=C(O)c1c(N2CCCCC2)ccc([N+](=O)[O-])c1N1CCCCC1	7	-4	1	-2	40*	23
Cc1c(C(=O)Nc2ccccn2)oc2c(Cl)cccc12	-3	17	13	-4	2	/
CC(=O)Nc1ccc(-c2csc(Nc3ncccn3)n2)cc1	18	1	5	-8	8	/
COc1ccc(OC)c(S(=O)(=O)N2CCC(C(=O)N3CCc4ccccc4C3)CC2)c1	-12	-20	-3	-8	44*	38
CC1=NN(C(N)=S)C(=O)C1N=Nc1c(C)cc(C)cc1C (configuration not stated)	1	16	1	-8	26	/
O=C(N/N=C/CCc1ccccc1)c1ccccc1	6	-8	-2	-3	47*	16
COc1ccc(S(=O)(=O)N2CCN(Cc3c[nH]c4ccccc34)CC2)cc1	-1	15	2	1	24	/
O=C(/C=C/c1ccc(Cl)cc1)Nc1cc(S(=O)(=O)N2CCOCC2)ccc1N1CCOCC1	-8	-9	/	-15	-3	/
CC(C)(C)c1ccc(C(=O)NNc2cc(N3CCCCC3)nc(N3CCCCC3)n2)cc1	74*	86*	2	17	48*	79*	SENP8 conf-1=13;SENP6 conf=28;SENP7 confirm=9;Casp3 select=2;Luc interf=4
CCOC(=O)N/N=C/c1c(C)nn(-c2ccccc2Cl)c1Cl	6	-7	-3	-4	12	/
Nc1cc(N)cc(C(=O)c2ccccc2)c1	/	/	/	/	43*	77*
O=C1OC(Nc2cc(Br)cc3cccnc23)c2ccccc21 (configuration not stated)	92*	94*	-6	-4	41*	-14	SENP8 conf-1=16;SENP6 conf=63*;SENP7 confirm=51*;Casp3 select=16;Luc interf=13
CCCCCOc1ccc(NC2=CC(=O)CCC2)cc1	-6	-7	-1	-5	20	/
CNc1ccc(/C=C/C(=O)c2cccc3ccccc23)cc1[N+](=O)[O-]	3	-12	-5	8	47*	13
COc1cccc(C(O)c2ncc(-c3ccc(Cl)cc3)[nH]2)c1 (configuration not stated)	/	/	/	/	20	/
COc1ccc(C(=O)CNc2ccc(C)cc2C)cc1	13	-7	-13	-7	54*	14
CC(=O)c1ccc(S(=O)(=O)N2CCN(C(=O)CCC3CCCC3)CC2)cc1	-6	-2	/	-5	13	/
COc1cccc(CN(C)C(=O)c2ccc(Cl)c(S(=O)(=O)N3CCCCCC3)c2)c1OC	/	/	/	/	10	/
CCNc1ccc(C(=O)OCC(=O)NC(C)c2ccccc2)cc1[N+](=O)[O-] (configuration not stated)	-2	-6	6	-7	40*	4
SMILES	SENP7 block	SENP6 inh	Platelet DG rel	SENP8 block-1	SENP8 block-2	SENP8 conf-2	others
CCOC(=O)Cc1nc2ccccc2[nH]1	-2	-12	-6	-6	-25	/
C/C(=N\N=C(/N)c1nonc1N)c1ccc2c(c1)OCO2	92*	84*	1	82*	43*	15	SENP8 conf-1=88*;SENP6 conf=88*;SENP7 confirm=100*;Casp3 select=91*;Luc interf=28
O=C1c2ccccc2[C@@H]2CC(O)C(O)CCN12 (some centres not stated)	-11	/	/	/	1	/
CN(C)c1cc(N/N=C\c2ccccc2)nc(N(C)C)n1	71*	76*	0	34	51*	69*	SENP8 conf-1=61*;SENP6 conf=76*;SENP7 confirm=36;Casp3 select=-3;Luc interf=1
O=C(O)c1cccc(NC(=O)c2ccc(Cl)c(S(=O)(=O)N3CCCCCC3)c2)c1	85*	85*	-4	78*	17	/	SENP8 conf-1=90*;SENP6 conf=89*;SENP7 confirm=98*;Casp3 select=55*;Luc interf=79*
CCC(=O)Nc1ccc(C(=O)COC(=O)c2nc3nccc(C)n3n2)cc1	2	-12	/	6	-9	/
CSc1nnc(-c2ccccc2N=Cc2c(C)[nH]n(-c3ccc4ccccc4c3)c2=O)c(=O)[nH]1	16	78*	19	53*	41*	15	SENP8 conf-1=47;SENP6 conf=63*;SENP7 confirm=34;Casp3 select=67*;Luc interf=68*
C/C(=N\NC(=O)c1ccc(O)cc1)c1ccc2c(c1)OCCO2	3	-9	/	-1	7	/
CCCCCCc1c(C)c2ccc(OCC(=O)N[C@@H](Cc3ccccc3)C(=O)O)cc2oc1=O	2	-8	4	-9	-241	/
COc1ccc(N2C(=O)c3ccc(C(=O)Nc4ccccc4OC)cc3C2=O)cc1	-14	-6	-1	-7	14	/
C/C(=N\Nc1nc2ccccc2[nH]1)c1ccc([N+](=O)[O-])cc1	-10	-12	2	1	54*	4
CCc1ccccc1N1C(=O)C2CC(C)=C(C)CC2C1=O (configuration not stated)	0	-19	1	0	41*	3
O=C(/C=C\c1ccccc1)Nc1nccs1	88*	83*	15	61*	5	/	SENP8 conf-1=59*;SENP6 conf=61*;SENP7 confirm=95*;Casp3 select=88*;Luc interf=19
Cc1ccc(-n2nc3c(n2)/C(=N/O)CC/C3=N\O)cc1	78*	26	9	66*	-38	/	SENP8 conf-1=8;SENP6 conf=2;SENP7 confirm=5;Casp3 select=2;Luc interf=4
O=C(Cc1ccc([N+](=O)[O-])cc1)c1ccc(O)cc1O	8	-12	1	-7	21	/
COc1ccccc1CC(=O)Nc1ncc(C)s1	-3	12	2	3	20	/
COc1ccc2nc3ccccc3nc2c1N	22	87*	-6	53*	78*	14	SENP8 conf-1=-3;SENP6 conf=37;SENP7 confirm=75*;Casp3 select=73*;Luc interf=47
Cc1ccc(S(=O)(=O)N2CCN(C(=O)COC(=O)COc3ccc(Cl)cc3)CC2)c(C)c1	/	/	/	/	14	/
